From PubChem BioAssay
This is a sample that favours compounds with a hit; in the whole collection about 5.5% have one here.
Gal4-VP16 FLuc = inhibits Gal4-VP16 luciferase reporter, ROR gamma counter-screen | AID 2546 | Potency, µM (doses to about 53.6 µM), without a hit: top-dose activity, negative = inhibition, hits mostly inhibitors | actives 3.5% (n = 310,000) | Drosophila S2 Gal4-VP16 UAS-luciferase, luminescence, 20 h;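 note: Gal4-VP16 expression switched on by copper sulfate through the metallothionein promoter; potency is the fitted concentration of half-maximal effect; % is set by controls: 0 for no effect and ±100 for the full control effect; nearly all actives have a fitted effect of over 50% in size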
RORgamma inh = blocks mouse ROR gamma transcriptional activity | P51450 | Drosophila S2 Gal4-RORgamma UAS-luciferase reporter, 20 h | Potency, µM (top dose mostly 53.6 µM), for the others: at the highest dose activity change, negative = inhibition, most hits filed as inhibitors | actives 5.4% (n = 310,000) | AID 2551; note: potency is the fitted concentration of half-maximal effect; % is set by controls: 0 for no effect and ±100 for the full control effect; nearly all actives have a fitted effect of over 60% in size
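ROR gamma transcriptional activity was tracked as Gal4-UAS luciferase output in stably transfected Drosophila Schneider cells, with compound added 1 hr before 700 uM copper sulfate induction and a 20 hr ambient-temperature incubation.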
MBNL1-CUG inh = inhibitors of human MBNL1 binding to CUG repeat RNA; TR-FRET MBNL1-His/biotin-(CUG)12 binding, 665/545 ratio; Potency, µM (top dose mostly 57.5 µM), for the others: top-dose activity change, negative = inhibition, most hits filed as inhibitors; actives 0.036% (n = 280,000); Q9NR56; active = well fitted inhibition curve with a large enough effect in the signal ratio, with a control signal flat, not every such curve was filed as active; inconclusive = small, poorly fitted or top-dose-only effect, or effect the other way, or a change in a side signal; inactive = no such curve, though single readings can be large or run the other way; the % refers to the signal ratio; note: potency is the fitted concentration of half-maximal effect; % is set by controls: 0 for no effect and ±100 for the full control effect
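TR-FRET between His-tagged MBNL1 and biotin-(CUG)12 RNA, detected with Tb anti-His antibody (0.055 ng/ul) and streptavidin-XL665 (5 nM), 60 min at room temperature. Compounds titrated 92 nM to 58 uM; 665/545 nm ratio normalized to buffer and complex controls.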
Six1-Eya2 blk = blocks human Six1 binding to Eya2 | Q15475+O00167 | AlphaScreen GST-Six1/His-Eya2 binding, biochemical; stronger effect = lower value | activity change, % (concentration not given with the values) | actives 0.56% (n = 360,000); in the data active = activity change below about -65%; inconclusive = mostly about -30% to -63%; note: % is set by controls: 0 for no effect and ±100 for the full control effect
Target sequence (O00167 whole entry, looked up): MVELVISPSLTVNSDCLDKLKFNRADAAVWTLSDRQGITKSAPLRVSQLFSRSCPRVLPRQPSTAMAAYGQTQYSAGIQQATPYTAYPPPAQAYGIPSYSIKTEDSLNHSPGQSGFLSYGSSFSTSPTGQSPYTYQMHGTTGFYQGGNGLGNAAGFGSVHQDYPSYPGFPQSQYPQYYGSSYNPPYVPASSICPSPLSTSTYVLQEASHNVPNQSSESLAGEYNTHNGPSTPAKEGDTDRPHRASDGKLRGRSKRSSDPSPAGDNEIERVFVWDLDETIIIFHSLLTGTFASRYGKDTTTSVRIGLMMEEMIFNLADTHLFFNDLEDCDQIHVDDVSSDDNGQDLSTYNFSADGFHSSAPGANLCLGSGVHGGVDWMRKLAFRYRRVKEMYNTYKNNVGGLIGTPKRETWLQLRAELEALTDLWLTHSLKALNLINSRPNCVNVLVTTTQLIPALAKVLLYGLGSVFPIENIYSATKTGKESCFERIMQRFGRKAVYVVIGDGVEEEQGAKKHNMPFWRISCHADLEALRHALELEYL
Target sequence (Q15475 whole entry, looked up): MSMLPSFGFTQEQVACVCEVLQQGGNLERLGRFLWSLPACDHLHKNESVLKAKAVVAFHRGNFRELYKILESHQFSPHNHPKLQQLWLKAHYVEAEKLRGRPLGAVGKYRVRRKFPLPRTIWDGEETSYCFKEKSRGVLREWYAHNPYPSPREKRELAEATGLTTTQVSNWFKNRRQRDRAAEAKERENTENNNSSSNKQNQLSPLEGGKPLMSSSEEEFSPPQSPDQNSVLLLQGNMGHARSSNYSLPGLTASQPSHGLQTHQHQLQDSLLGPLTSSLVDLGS
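Compounds are tested against tagged Six1 and Eya2 proteins bridged by glutathione donor and nickel acceptor beads; after a one-hour incubation at 37 °C without light, AlphaScreen emission is recorded.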
CtBP-E1A blk = CtBP/E1A binding inhibition; activity change, % (concentration not given with the values); AlphaScreen GST-E1A/His-CtBP binding, 1536-well; stronger effect = lower value; actives 0.49% (n = 340,000); in the data active = activity change below about -65%; inconclusive = mostly about -30% to -63%; note: % is set by controls: 0 for no effect and ±100 for the full control effect
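AlphaScreen with 125 nM GST-E1A and 125 nM His-CtBP (5X stocks) in Tris pH 8.0, 300 mM NaCl, BSA, Tween 20, TCEP. Compounds preincubated 2 h at 37 deg C, then glutathione donor/nickel acceptor beads added for 1 h at 37 deg C in dark.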
CBFb RUNX1 block = inhibitors of human CBF-beta and RUNX1 interaction; Q01196+Q13951; AlphaScreen CBFb-His/RUNX1-biotin binding, biochemical; Potency, µM (titrated, usually from 59.8 µM), inactives show top-dose activity, negative = inhibition, usual class: inhibitors; 230,000 tested, under 10 active; note: % of control where 0% means no effect
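His-tagged CBF-beta and biotinylated RUNX1 (30 nM each) were premixed 20 min at room temperature, exposed to compound for 15 min, then given nickel-chelate and streptavidin AlphaScreen beads (50 ng each). After 90 min, AlphaScreen signal was read.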
* hit, by the source's call; ? = inconclusive; · = no result given; [ ] = remark or other dose. Unless noted, calls come from the whole dose curve; as a rule, active = well fitted curve in the direction sought with a large enough effect; inconclusive = small, poorly fitted or top-dose-only effect, or another doubt; inactive = no such curve, though single readings can be large; an effect the other way counts as inactive or inconclusive.

SMILES	Gal4-VP16 FLuc	RORgamma inh	MBNL1-CUG inh	Six1-Eya2 blk	CtBP-E1A blk	CBFb RUNX1 block
Cc1ccc(C(=O)/C=C/C(=O)O)cc1	7.9µM*	11µM*	-2%	10	·	-2%
Cc1csc(/C(=N\O)c2csc(C)n2)n1	4.5µM*	2.8µM*	12%	-25	?	-15%
CC1=NN(c2nc3ccccc3[nH]2)C(=O)C1Cc1ccccc1 (configuration not stated)	-13%	-29%	8%	-91*	-81*	?
C[C@]12CCC(=O)C=C1CC[C@@H]1[C@@H]2[C@@H](O)C[C@@]2(C)[C@H]1CC[C@]2(O)C(=O)COP(=O)(O)O	5%	-2%	·	·	·	·
COc1ccc(S(=O)(=O)n2ccnc2C)c(C)c1C	0%	-17%[1.91 µM]	-12%	26	5	·
Cc1ccc(C(O)(C(=O)NNc2ccccn2)c2ccc(C)cc2)cc1	?	10µM*	-1%	-5	0	-3%
O=C(CCCN1C(=O)/C(=C/c2ccccc2Cl)SC1=S)NNC(=O)c1cccnc1	-14%	17%	?	-21	?	-25%
COc1ccccc1-c1cc(C(F)(F)F)nc(S(=O)(=O)CCCC(=O)O)n1	?	?	-3%	-9	3	1%
CCn1c(CCc2ccccc2)n[nH]c1=S	?	8.9µM*	6%	-11	-3	-2%
COC(=O)CCN(Cc1cc(OC)ccc1OC)S(=O)(=O)c1ccccc1Br	·	·	·	-8	-11	·
Cc1cc2c(cc1C)C(c1ccccc1OC(C)C)CC(=O)N2 (configuration not stated)	3%	11%	3%	-5	-1	·
CC1=NN(c2ccccc2)C(=O)/C1=C\C=C\c1ccccc1	?	8.9µM*	·	-2	5	-10%
O=c1c(O)c(-c2ccc(O)cc2)oc2ccc(O)cc12	-3%	?	·	·	·	10%[21.7 µM]
O=C(NC(=S)Nc1ccccc1)c1cc(-c2ccccc2)nc2ccccc12	4.5µM*	0.28µM*	19%	-20	-12	-5%
O=C1CCCc2ccccc2N1Cc1c(Cl)cccc1Cl	?	1.8µM*	-4%	15	3	13%
O=C(NC(=S)Nc1cccc2[nH]ncc12)c1ccccc1	-7%	-9%	·	-4	-22	-18%
CCCCN1CC(N2CCN(Cc3ccccc3)CC2)CS1(=O)=O (configuration not stated)	·	·	·	1	-1	·
COc1cccc(CN(C)C(=O)C2CCCN(C(=O)c3ccc(Cl)cc3)C2)c1 (configuration not stated)	·	·	·	-4	2	·
CCn1c(CCn2c3ccccc3c3ccccc32)n[nH]c1=S	6.3µM*	5.6µM*	?	-8	19	6%
COc1cccc(-c2nnc(NC(=O)C(C)C)o2)c1	16µM*	?	?	-14	-1	2%
CC[C@H](C(=O)[C@H](C)[C@H](O)[C@H](C)CCc1ccc(C)c(O)c1C(=O)O)[C@H]1O[C@](CC)([C@@H]2CC[C@@](O)(CC)[C@H](C)O2)C[C@H]1C	6.3µM*	?	·	·	·	11%[21.7 µM]
Cc1ccc(C(=O)N2CCN(c3ccc(NC(=S)NC(=O)c4cccs4)cc3)CC2)cc1	11µM*	7.1µM*	-12%	?	-10	-23%
O=C1c2ccccc2NC(c2ccccc2)N1/N=C/c1ccccc1 (configuration not stated)	11µM*	10µM*	4%	5	2	8%
CCOc1ccc(NC(=S)NC(=O)/C=C/c2ccco2)cc1	5.6µM*	4µM*	2%	-12	-4	·
COc1ccc(-c2csc(CCn3nc(C)cc3C)n2)cc1	?	10µM*	-3%	-3	·	-5%
SMILES	Gal4-VP16 FLuc	RORgamma inh	MBNL1-CUG inh	Six1-Eya2 blk	CtBP-E1A blk	CBFb RUNX1 block
C=CC[C@@H]1[C@H](O)CC[C@@]2(C)[C@H]1CC[C@@H]1[C@@H]2CC[C@]2(C)C([C@H](C)CCCC(C)C)CC[C@@H]12 (some centres not stated)	·	·	·	·	·	-8%
CC1CCCC(C)N1C(=O)COC(=O)c1cc(=O)[nH]c2ccccc12 (configuration not stated)	·	·	·	-1	4	·
CC(SCc1ccccc1)C(=O)NN=C1CCN(C)CC1 (configuration not stated)	24%[0.365 µM]	7.1µM*	-4%	-5	-21	2%
COc1ccc(C(=O)N2CCN(c3ccc([N+](=O)[O-])c(NCCc4ccc(OC)c(OC)c4)c3)CC2)cc1	4µM*	?	8%	-12	17	-16%
O=C(Nc1ccc(N2CCCCC2)cc1)c1ccccn1	2µM*	1.3µM*	-1%	-12	-11	-1%
COc1ccc(N2CSC3=C(C#N)C(c4cc(OC)ccc4OC)CC(=O)N3C2)c(OC)c1 (configuration not stated)	?	?	18%	-13	-5	0%
CCN(CC)S(=O)(=O)c1ccc(C(=O)Nc2cc(C)on2)cc1	-2%	0%	-5%	-7	11	·
COC(=O)c1ccc(COC(=O)C(NC(=O)Cc2ccccc2)C(C)C)cc1 (configuration not stated)	·	·	·	5	8	·
CCOC(=O)c1oc2cccc(OCC(O)CNC(C)C)c2c1C (configuration not stated)	16µM*	-38%	-2%	1	-5	3%
Cc1ccc(S(=O)(=O)n2cc(-c3ccccc3)c(N)n2)cc1	0%	21%	3%	17	32	0%
Cc1ccc(N2CCN(C(=S)Nc3ccccc3)CC2)cc1	?	6.3µM*	-14%	-4	·	3%
COc1cccc2cc(-c3ccnc(=S)[nH]3)oc12	?	2.8µM*	·	·	·	-4%
COc1ccc(C=NNC(=S)Nc2ccc(F)cc2)cc1OC	·	·	·	-9	-13	·
Fc1ccccc1NC(=S)NC1CCCC1	?	11µM*	0%	5	·	·
CN1C(=O)NC(c2cccc(F)c2)C2=C1CC(C)(C)CC2=O (configuration not stated)	-7%	-19%	-4%	4	17	·
COc1ccc(C(C)(C)C)cc1NC(=O)COc1ccc(-c2nnco2)cc1	·	·	·	-2	-14	·
CN(C)Cc1nc2c(c(=O)[nH]1)C1(CCCCC1)Cc1ccccc1-2	5µM*	2.5µM*	-3%	1	9	3%
